# According to PubChem BioAssay AID1259318 (Sanford-Burnham Center for Chemical Genomics, 2017):
# Out of some 370,000 compounds screened, about 3,000 (0.81%) were called active. Shown is part of a subset that was picked to be rich in actives. A number with no mark means an inactive call.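 How the source made its calls: active means activity above about 14% (limit read from the data; passing the limit was not always enough); inactive means the rest.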
# Molecular target: Nuclear receptor subfamily 1 group D member 1 (Homo sapiens) (UniProt P20393)
# Sequence (P20393 whole entry, looked up): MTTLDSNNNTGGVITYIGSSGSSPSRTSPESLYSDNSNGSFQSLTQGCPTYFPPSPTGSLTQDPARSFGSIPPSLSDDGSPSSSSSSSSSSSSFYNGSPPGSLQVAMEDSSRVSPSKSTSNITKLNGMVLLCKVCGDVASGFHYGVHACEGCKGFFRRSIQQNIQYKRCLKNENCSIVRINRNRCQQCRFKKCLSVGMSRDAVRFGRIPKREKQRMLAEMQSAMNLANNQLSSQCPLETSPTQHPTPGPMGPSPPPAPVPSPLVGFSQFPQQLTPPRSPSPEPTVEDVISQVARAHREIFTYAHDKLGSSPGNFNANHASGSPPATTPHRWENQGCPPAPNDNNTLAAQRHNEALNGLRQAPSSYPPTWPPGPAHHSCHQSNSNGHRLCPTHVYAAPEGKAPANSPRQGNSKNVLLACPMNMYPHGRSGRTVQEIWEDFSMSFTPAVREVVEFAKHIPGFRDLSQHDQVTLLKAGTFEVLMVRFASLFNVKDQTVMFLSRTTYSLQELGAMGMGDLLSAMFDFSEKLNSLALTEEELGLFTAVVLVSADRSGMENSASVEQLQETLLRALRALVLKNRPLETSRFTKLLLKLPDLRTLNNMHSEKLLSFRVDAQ
# Test: modulators of Rev-erb alpha DNA binding, primary screen, biochemical, FITC-DNA, fluorescence polarization, uHTS (AID 1259318);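 further: 0% = DMSO wells with 35 nM protein and 100% = DMSO wells with 750 nM protein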
# Details: Rev-erbα–FITC-DNA binding, 90 min, at 10 µM, active compounds read high
row,SMILES,activity
1,COC(=O)Cn1c(=NC(=O)CSCC(=O)Nc2cc(C)on2)sc2ccccc21,3.13%
2,Cc1cc(C)c2c(-c3ccc(F)cc3)c(C#N)c(=O)n(C)c2n1,56.8% (active)
3,Cc1cc(C(F)(F)F)nc(SCC(=O)Nc2nccs2)n1,-6.74%
4,S=C1Nc2cc(Cl)ccc2Sc2ccccc21,-3.11%
5,CCOC(=O)c1cc(S(=O)(=O)NCCc2ccc(OC)c(OC)c2)cn1C,1.86%
6,COc1ccc(Cc2nnc(NC(=O)c3ccc(OC)cc3OC)s2)cc1,45.2% (active)
7,CCC(C)[C@H]1COCCS(=O)(=O)N1Cc1ccc(C)cc1 (some centres not stated),-5%
8,Cc1ccc(NC(=O)Nc2cc(C)nn2-c2ccccc2)cc1,-3.54%
9,CCNC(=O)CC1C(=O)N(c2ccc(OC)cc2)C(=O)N1CCOC (configuration not stated),-2.32%
10,Cc1ccccc1NC(=O)C1CCN(c2ncccn2)CC1,4.79%
11,CCN(CC)S(=O)(=O)c1ccc(OC(C)C)c(N)c1,-2.29%
12,O=C(CCn1c(=S)[nH]c2cc3c(cc2c1=O)OCO3)NCc1ccc(Cl)cc1,21.7% (active)
13,Cc1ccc(-n2c(COc3ccccc3)nnc2SCC(=O)Nc2ccc3c(c2)OCCO3)cc1,1.23%
14,Cc1cccc(NC(=O)CCn2c(=O)oc3ccccc32)c1,4.67%
15,CCCS(=O)(=O)NC(=O)C1(C)CCCN(C(=O)c2cccs2)C1 (configuration not stated),-2.98%
16,COc1cc(NS(=O)(=O)c2ccc(NC(=O)c3ccc(S(=O)(=O)N4CCCCC4)cc3)cc2)ncn1,-7.53%
17,O=S(=O)(c1ccccc1)N1CCC(c2nc3ccccc3o2)CC1,-9.25%
18,CCN(CC(=O)Nc1c(F)cccc1F)C(=O)C1CCC1,-2.66%
19,O=C(CSc1nc2ccccc2c(=O)n1CCCO)NC1CC1,4.03%
20,COC(=O)c1ccc(OCC(O)CN(CCO)CC(O)Cn2ccc3ccccc32)cc1 (configuration not stated),4.36%
21,CCOC(=O)c1nnn(-c2nonc2OC)c1-c1ccccc1,-1.38%
22,CCOC(=O)c1c(NC(=O)CCCN2CCOCC2)sc2c1CC(C)(C)OC2,2.68%

row,SMILES,activity
1,Cc1ccc2nc(-c3ccc(NC(=O)CN(C)S(=O)(=O)c4ccccc4)cc3)sc2c1,8.26%
2,CCN(CC)c1ccc2cc(C(N)=O)/c(=N\NC(=O)c3ccncc3)oc2c1,35.1% (active)
3,Cc1cc(C(=O)OCC(=O)Nc2ccc(F)c(F)c2)c(C)o1,4.64%
4,CCC1(C)CC(=O)NC1=O (configuration not stated),-6.13%
5,CSc1ncnc2c1ncn2CC(=O)C1CCC2C3CCC4=CC(=O)CCC4(C)C3CCC12C (configuration not stated),-3.58%
6,Cc1cc(=O)oc(C)c1C(=O)NC1CC(C)(C)NC(C)(C)C1,-3.78%
7,O=S1(=O)c2ccc(N3CCN(Cc4ccccc4F)CC3)cc2Oc2ccccc2CN1Cc1cn(Cc2ccc(Cl)cc2)nn1,-0.02%
8,COc1ccccc1CC1(C)C(=O)Nc2ccc(OC(F)(F)F)cc21 (configuration not stated),51.9% (active)
9,COc1cc2c(cc1NC(=O)CN1CCN(S(=O)(=O)c3ccc(F)cc3)CC1)oc1ccccc12,14.1% (active)
10,Cc1nc2c(c(C)nn2-c2ccccc2)c(C)c1C,9.78%
11,Cc1ccc(S(=O)(=O)c2nnn3c2nc(N2CCN(c4ccccn4)CC2)c2ccccc23)cc1,87.8% (active)
12,Cc1cc(C(C)(C)C)n2nc(C)c(-c3ccccc3)c2n1,31.7% (active)
13,CC(C)C[C@@H]1Cc2[nH][nH]c(=O)c2[C@H](CCc2ccccc2)O1,-3.25%
14,O=C(O)CCC(=O)O,-4.29%
15,Cc1cc(NC(=O)COc2ccccc2C#N)no1,5.64%
16,CCOc1cccc(NC(=O)Cn2nc(-c3ccc4c(c3)OCCO4)ccc2=O)c1,52.4% (active)
17,CCc1ccccc1NC(=O)CSc1nnc(-c2cccs2)o1,-8.53%
18,O=C(COc1ccc2ccccc2c1)N1CCN(C(=O)c2cccs2)CC1,7.29%
19,COc1ccc(C)cc1NC(=O)NCCCCc1ccccc1,-4.58%
20,COc1cc(NC(=O)c2ccccc2NS(=O)(=O)c2ccc(Cl)s2)cc(OC)c1,0.46%
21,CC12CCC(=O)C=C1CCC1C2[C@@H](O)CC2(C)C1CC[C@]2(O)C(=O)COP(=O)(O)O (some centres not stated),1.93%
22,COC(=O)C[C@H]1C[C@@H]2c3cc(N(C)C)ccc3O[C@@H]2[C@H](CO)O1,7.34%

row,SMILES,activity
1,CCCCNC(=O)CSc1nc2n[nH]c(C)c2c(=N)n1-c1cccc(Cl)c1C,23.1% (active)
2,O=C(N[C@H]1CC[C@H](CC(=O)N2CCCCC2)O[C@@H]1CO)c1cccc(F)c1,3.8%
3,O=C(Nc1cccc(Cl)c1)OC1CC2CC1[C@H]1CCCCN1[C@H]2Cc1ccccc1 (some centres not stated),0.26%
4,Cc1ccc(C(=O)NC(C)C(c2cccs2)N2CCOCC2)cc1C (configuration not stated),-7%
5,CCOC(=O)CSc1nc2ccc(C)cc2n2cnnc12,1.03%
6,O=C1CCCC2=C1C(c1ccccc1)n1c(s/c(=C/c3cccc(F)c3)c1=O)=N2 (configuration not stated),35% (active)
7,O=C(Nc1ccc(F)cc1)C1CCCN(S(=O)(=O)c2ccc(-n3cnnn3)cc2)C1 (configuration not stated),4.65%
8,COc1ccccc1C(=O)Nc1ccnn1C1CCN(Cc2cnn(C)c2)CC1,4.21%
9,CCOc1ccc2nc(Cl)c(C3CC(c4ccccc4)=NN3C(=O)c3cccs3)cc2c1 (configuration not stated),36% (active)
10,Cc1cc2oc(=O)cc(-c3ccccc3)c2c(C)c1-c1ccc(OC(F)(F)F)cc1,-5.77%
11,O=C(CNC(=O)c1ccc(Cl)cc1Cl)NCC(=O)Nc1ccccc1N1CCOCC1,-3.17%
12,COc1ccccc1C(=O)Oc1ccc(N2C(=O)CCC2=O)cc1,-3.5%
13,CC(NCc1ccco1)C(=O)N1CCCCC1 (configuration not stated),-4.97%
14,Cc1nn(CC#N)c(=O)n1N(C)c1ncc(C(F)(F)F)cc1Cl,7.64%
15,COc1ccc2c(c1)CCC/C2=N\OC(=O)c1ccccc1F,-4.23%
16,CO/N=C(\C(=O)N[C@@H]1C(=O)N2C(C(=O)O)=CCS[C@H]12)c1csc(N)n1,-1.64%
17,CCN1C(=O)/C(=C\N2CCOCC2)SC1=S,2.02%
18,Cc1ccc(NS(=O)(=O)c2cc3c(cc2C)NC(=O)CO3)cc1,10.7%
19,CCC(C(=O)NC1CCCC1)N(C(=O)c1snc(C(N)=O)c1N)c1ccc2c(c1)OCCO2 (configuration not stated),34.2% (active)
20,CC(C(=O)N=Nc1c(O)n(C)c2ccc(Br)cc12)n1cnc2ccccc2c1=O (configuration not stated),2.88%
21,CCOc1ccc(-n2c(SCC(=O)Nc3cc(C)c(NC(=O)c4ccccc4)cc3OC)nnc2-c2cccc(Cl)c2)cc1,-3.54%
22,COc1ccc(-c2csc(NC(=O)c3ccc(N4C(=O)CCC4=O)cc3)n2)cc1OC,19.3% (active)

row,SMILES,activity
1,CCOc1ccc2c(c1)cc(CN(C(=O)CC)C1CCCCC1)c1nnnn12,-0.47%
2,C[C@@H](CN1C2=NC[C@@H](Cc3ccccc3)N2C[C@H]1Cc1ccc(O)cc1)NC(=O)CCC1CCCCC1,-3.34%
3,CCN(CC)CCCNC(=O)c1ccc2c(=O)n(Cc3ccc4c(c3)OCO4)c(=S)[nH]c2c1,-2.35%
4,CCOC(=O)CNc1nc2ccccc2n2c(C)nnc12,2.94%
5,Clc1ccc2nc(CSc3ccccc3)cn2c1,6.58%
6,COc1ccc(CCNC(=O)CCC(=O)NC2CCCCC2)cc1OC,-2.47%
7,Cc1ccc(N(CC(=O)Nc2cc(C)cc(C)c2)S(=O)(=O)c2cccc3nonc23)cc1,0.18%
8,O=C(CN1C(=O)/C(=C/c2ccccc2F)Sc2ccccc21)NCc1cccnc1,-1.22%
9,C=CCOc1cccc(CNn2cn[nH]c2=S)c1,-6%
10,CCSc1nnc(SCC(=O)NNC(=O)c2ccccc2F)s1,-6.25%
11,Cc1cc2cc3c(cc2nc1SCC(=O)Nc1c(C)cccc1C)CCC3,63.4% (active)
12,CCOC(=O)Cn1c(=O)oc2cc(S(=O)(=O)NCC3CCCO3)ccc21 (configuration not stated),-1.52%
13,CC(=O)c1ccc(N2CCN(S(=O)(=O)c3ccc4c(c3)CC(=O)N4C)CC2)cc1,1.85%
14,Cc1ccc(CC(=O)Nc2cccc(C#N)c2)cc1,0.97%
15,O=C1Nc2ccccc2C1=NN=Cc1ccco1,-0.74%
16,CCC(=O)O[C@]1(C(=O)CCl)[C@@H](C)CC2C3CCC4=CC(=O)C=C[C@]4(C)[C@@]3(F)[C@@H](O)C[C@@]21C (some centres not stated),0.94%
17,C=CCOC/C=C/C#CCN(CC=C)Cc1ccc(OC)cc1OC,6.98%
18,Cc1cc(N/C=C\C(=O)c2ccc(Cl)c(Cl)c2)no1,24.8% (active)
19,COC(=O)c1ccc(N2CCOCC2)c(NC(=O)c2ccc(Br)o2)c1,-3.88%
20,Cc1ccc(-c2nc(CS(=O)CC(=O)N3CCN(c4ncccn4)CC3)c(C)o2)cc1 (configuration not stated),4.76%
21,CC1(C)C2CC[C@]3(C)C(C(=O)C=C4[C@@H]5C[C@@](C)(C(=O)O)CC[C@]5(C)CC[C@]43C)[C@@]2(C)CC[C@@H]1O (some centres not stated),-5.93%
